Where a name gives a salt, the structure may show the parent alone.
Legend:
[1] = test system: Vero E6 infected with SARS-CoV-2; assay: morphology score (similarity to uninfected cells); higher = more like uninfected cells; settings: 24 h
[2] = test system: Vero E6 infected with SARS-CoV-2; assay: SARS-CoV-2 infection rate relative to infected DMSO; higher = more infection, active = 60 or less; settings: 24 h

Compound | morphology score [1] | SARS-CoV-2 infection rate [2]
N[C@@H](CCC(=O)N[C@@H](CS)C(=O)NCC(=O)O)C(=O)O [glutathione] (10 µM) | -0.0349 | 108% (inactive)
CCN(CCCCOC(=O)c1ccc(OC)c(OC)c1)C(C)Cc1ccc(OC)cc1 (centres undefined) [mebeverine] (10 µM) | 0.178 | 94.5% (inactive)
C[C@@H]1CC[C@@]2(OC1)O[C@H]1C[C@H]3[C@@H]4CC=C5C[C@@H](O[C@@H]6O[C@H](CO)[C@@H](O[C@@H]7O[C@@H](C)[C@H](O)[C@@H](O)[C@H]7O)[C@H](O)[C@H]6O[C@@H]6O[C@@H](C)[C@H](O)[C@@H](O)[C@H]6O)CC[C@]5(C)[C@H]4CC[C@]3(C)[C@H]1[C@@H]2C [dioscin] (10 µM) | 0.0193 | 101% (inactive)
CN(c1nccc(=O)[nH]1)C1CCN(c2nc3ccccc3n2Cc2ccc(F)cc2)CC1 [mizolastine] (10 µM) | 0.211 | 106% (inactive)
O=C(O)Cc1cccc(OCCCN(Cc2cccc(C(F)(F)F)c2Cl)CC(c2ccccc2)c2ccccc2)c1 (10 µM) | 0.267 | 102% (inactive)
N[C@@H](Cc1c[nH]c2ccccc12)C(=O)O [tryptophan] (10 µM) | -0.124 | 100% (inactive)
CN(C)C(=O)COC(=O)Cc1ccc(OC(=O)c2ccc(NC(=N)N)cc2)cc1 [camostat-mesilate] (10 µM) | 0.0997 | 114% (inactive)
Cc1cccn2c(=O)c(/C=C(\C#N)c3nc4ccccc4s3)c(Oc3ccc(F)cc3)nc12 (10 µM) | 0.0128 | 102% (inactive)
C/C=C(/C(=C/C)c1ccc(O)cc1)c1ccc(O)cc1 [dienestrol] (10 µM) | -0.0419 | 96% (inactive)
CN/C(=N\CCSCc1nc[nH]c1C)NC#N [cimetidine] (10 µM) | 0.151 | 97.5% (inactive)
CC[C@@H](c1cccc(O)c1)[C@@H](C)CN(C)C [Tapentadol (hydrochloride)] (10 µM) | 0.0731 | 108% (inactive)
CN1CCc2c(c3ccccc3n2Cc2ccc(C(=O)NO)cc2)C1 [tubastatin-A] (0.833333 µM) | 0.115 | 95.5% (inactive)
NC(=O)c1ccc(F)c2c1C[C@@H](N(C1CCC1)C1CCC1)CO2 [robalzotan] (10 µM) | 0.00904 | 100% (inactive)
CNC(=O)c1cc(COc2nnc(Nc3ccc(Cl)cc3)c3ccoc23)ccn1 [telatinib] (10 µM) | 0.0611 | 107% (inactive)
CCc1cc(O)c(Oc2ccc(C(N)=O)cc2F)cc1F (10 µM) | 0.0909 | 95.5% (inactive)
C[C@@H]1c2ccccc2CN1CC1=NCCN1 (racemic) (10 µM) | 0.0304 | 92.5% (inactive)
Oc1ccc(CC2NCCc3cc(O)c(O)cc32)cc1 (centres undefined) [higenamine] (0.833333 µM) | 0.0764 | 103% (inactive)
NC(=O)Nc1cc(-c2cccc(F)c2)sc1C(=O)N[C@H]1CCCNC1 (0.833333 µM) | 0.11 | 106% (inactive)
COc1cc(OC)c(C(=O)CCCN2CCCC2)c(OC)c1 [buflomedil] (10 µM) | 0.0545 | 102% (inactive)
CC1(C)Oc2ccc(C#N)cc2[C@@H](N2CCCC2=O)[C@@H]1O [levcromakalim] (10 µM) | 0.221 | 97% (inactive)
COc1ccc(N(C(=O)Oc2c(C)cccc2C)c2ccnc(Nc3ccc(N4CCN(C)CC4)cc3)n2)c(OC)c1 (10 µM) | 0.0671 | 111% (inactive)
C[S+](C)CC[C@H](N)C(=O)O [cabagin] (10 µM) | 0.00749 | 109% (inactive)
COc1cccc(-c2cc(=O)c3ccccc3o2)c1N (10 µM) | -0.25 | 118% (inactive)
CN(C)Cc1cccc(N/C(=C2\C(=O)Nc3cc(C(N)=O)ccc32)c2ccccc2)c1 (10 µM) | -0.132 | 120% (inactive)
Cc1cc(-c2nc(-c3ccc(OC(F)(F)F)cc3)no2)nn1Cc1ccnc(N2CCN(C3CC3)CC2)c1 (10 µM) | 0.0825 | 98.5% (inactive)
O=C(Nc1cnn2ccc(N3CCC[C@@H]3c3cc(F)ccc3F)nc12)N1CC[C@H](O)C1 [larotrectinib] (10 µM) | -0.124 | 122% (inactive)
COc1nccnc1NS(=O)(=O)c1ccc(N)cc1 [sulfametopyrazine] (10 µM) | -0.162 | 112% (inactive)

From the supplement of paper PMC13380429
